HepG2 tox – qHTS for Inhibitors of TGF-b: Cytotox Counterscreen; HepG2 CAGA-GFP viability, ATP luminescence, 18 h; Potency, µM (highest dose often 46.1 µM), usual class: cytotoxic; 410,000 compounds, 0.76% hits
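CellTiter-Glo luminescence gave cytotoxicity after 18 hours at 37 degrees C. The cells were HepG2 CAGA-GFP in 1% FBS DMEM, stimulated with 500 pg/mL TGF-beta after compound addition. %Activity was normalised to no-cell wells (complete cell-killing) and DMSO (no toxicity), and curves were fitted and classified.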
TGFb inhibitor – qHTS for Inhibitors of TGF-b; HepG2 CAGA-GFP TGF-b/SMAD3 reporter, GFP fluorescence, 18 h; TGF-beta stimulated, 500 pg/mL final; Potency, µM (titrated, usually from 46.1 µM), usual class: inhibitors; 410,000 compounds, 1.2% hits; note: nearly all actives have a fitted effect of over 65% in size
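Smad-responsive CAGA-GFP expression was quantified in HEPG2 cells exposed to compounds and 500 pg/mL final TGF-beta for 18 h at 37 degrees C; unstimulated wells defined full inhibition.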
IL-1B inflam inh – qHTS for Inhibitors of Inflammasome Signaling: IL-1-beta AlphaLISA Primary Screen; 360,000 compounds, 4.7% hits; THP-1 LPS/ATP IL-1B secretion, AlphaLISA, 16 h; active compounds read low; AID 743279, 2014; activity change, % at 57.5 µM; in the data active = activity change below about -50%; inconclusive = mostly about -30% to -49%
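Secreted IL-1B measured by AlphaLISA bead assay after 16 h compound exposure of THP-1 cells; compounds (final up to 57.5 uM) added 1 h before LPS (250 ng/mL) and ATP (1.25 mM) stimulation; lower signal means less secretion.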
ATXN2 expr inh – Primary qHTS for Inhibitors of ATXN expression; AID 1745845, 2022; Potency, µM (doses to about 57 µM), most hits filed as inhibitors; 360,000 compounds, 0.72% hits; HEK-293 ATXN2-luciferase reporter, luminescence, 24 h; note: nearly all actives have a fitted effect of over 55% in size
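ATXN2-luciferase reporter cells (luciferase flanked by upstream and downstream ATXN2 gene portions) were treated 24 h at 37 °C with compounds at up to 57 uM. SteadyGlo luminescence gave expression; GF-AFC fluorescence gave viability.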
S2 tox – Viability Counterscreen for Primary qHTS for Inhibitors of ATXN expression | S2 cells (HEK-293 line with an ATXN2-luciferase reporter) viability, CellTiter-Fluor protease fluorescence, 24 h | Potency, µM (series often up to 56.7 µM), hits mostly cytotoxic | 400,000 compounds, 0.49% hits; note: nearly all actives have a fitted effect of over 40% in size
Hits are given with their value; 0 = inactive; ? = inconclusive; - = not tested or not shown; ! = a repeat was not active; [ ] = dose if it differs, or a comment. Compounds with a hit are over-represented: about 5.7% of the library has one in this group of screens. Unless noted, calls come from the whole dose curve; as a rule, active = well fitted curve in the direction sought with a large enough effect; inconclusive = small, poorly fitted or top-dose-only effect, or another doubt; inactive = no such curve, though single readings can be large; an effect the other way counts as inactive or inconclusive.

SMILES	HepG2 tox	TGFb inhibitor	IL-1B inflam inh	ATXN2 expr inh	S2 tox
OCc1cnc(SCc2cccc(F)c2)n1Cc1ccc(F)cc1	0	?	-	0	0
Cc1oc2ccc(O)c(CN(C)Cc3ccccc3)c2c1C(=O)Nc1ccccc1	1.8µM	?	-	-	-
Cc1cc(C)nc(NS(=O)(=O)c2ccc(NC(=O)C3COc4ccccc4O3)cc2)n1 (stereo unspecified)	0	0	0	0	0
COc1cccc(Cc2nc3ccccc3nc2SCC(=O)N2CCCCC2C)c1 (stereo unspecified)	0	11.2µM	-	?	?
Cc1ccc(S(=O)(=O)c2nc(-c3cccs3)oc2SCC(=O)Nc2cc(C)cc(C)c2)cc1	0	?	-	-	-
CN(CC(=O)Nc1ccccc1Br)C(=O)c1ccccc1OCc1ccccc1Cl	0	0	-82.2	0	0
Cc1ccc(S(=O)(=O)N(C)c2ccc(C(=O)N3CCc4ccccc4C3)cc2)cc1	0	?	-62	0[11.3 µM]	?
CC1CN(c2nn3c(=O)c4ccccc4nc3c3ccccc23)CC(C)O1 (stereo unspecified)	0	?	-63	0	0
CCOc1ccc(OCCCC(=O)N2CCN(S(=O)(=O)c3ccccc3C#N)CC2)cc1	0	0	-52	0	0
O=C(Nc1cccc(Cl)c1)c1cc(S(=O)(=O)NCCc2ccc(Cl)cc2)ccc1F	0	11µM	-65	0	0
CNc1ccc(Br)cc(C(=O)/C=C/c2ccc(OC)cc2OC)c1=O	0	?	?	0	0
Cc1nc2cc(NCc3nc4ccccc4n3Cc3ccccc3)ccc2n1C	0	?	-82.7	0	?
COC(=O)N1C(=O)[C@](c2ccc(Cl)cc2)(C(C)C)N1C(=O)OC	16µM	?	-	?	32µM
Cc1ccc(Nc2c(-c3ccccn3)nc3cccc(C)n23)cc1	0	?	?	6.31µM	?
CC(=O)N1CCN(c2ccc(OCc3nn(C)c(C)c3-c3cccc4c(CCCOc5cc(C)c(Cl)c(C)c5)c(C(=O)O)n(Cc5cccnc5)c34)cc2)CC1	-	-	-	0	-
CCCc1[nH]c2ccc(C#N)cc2c1CCC	0	20µM	0	?	-
CC(CCc1ccccc1)NC(=O)CSc1n[nH]c(-c2ccc(F)cc2)n1 (stereo unspecified)	0	11.2µM	-	-	-
O=C(CN(Cc1ccccc1)S(=O)(=O)c1ccc2c(c1)OCCO2)N/N=C/c1ccc(F)cc1	0	?	-56.0	0	0
Clc1ccc(-n2cccc2CN2CCOc3ccc(CN4CCOCC4)cc3C2)nc1	-	-	-	-	0
CCN(C(=O)c1ccc2c(Cl)c3c(nc2c1)CCC3)c1ccc(C)c(C)c1	0	?	-81	?	?
CCc1ccc(S(=O)(=O)ON2C(=O)c3ccccc3C2=O)cc1	0	?	0	29.9µM	-
CCC1CN(CCNC(=O)c2scc3c2OCCO3)Cc2cc(OC)ccc2O1 (stereo unspecified)	-	-	-	-	0
CCCCCCCNC(=O)C1(CC2CC(c3cccc(Br)c3)=NO2)CCN(C(=O)c2ccccc2)CC1 (stereo unspecified)	0	0	0	0	0
O=C1c2cccc3cccc(c23)C(=O)N1OS(=O)(=O)c1ccc(Cl)cc1	0	0	0	0	0
COCCNC(=S)Nc1ccc(N2CCOCC2)c(S(=O)(=O)Nc2ccc(Cl)cc2)c1	0	0	0	-	0
SMILES	HepG2 tox	TGFb inhibitor	IL-1B inflam inh	ATXN2 expr inh	S2 tox
Cn1c(/C(C#N)=C/c2ccncc2)nc2ccccc21	0	0	-52.3	-	0
O=C(CSc1nccc2ccccc12)N1CCN(Cc2ccc3c(c2)OCO3)CC1	0	0	-81	0	0
CN1CCN(C(c2ccccc2)c2ccc(Cl)cc2)CC1 (stereo unspecified)	0	0	-61.3	?	?
CN1CCN(CCc2nc3cc(NC(=O)COc4ccc(Cl)cc4)ccc3n2C)CC1	0	0	0	0	0
CN(C1CCc2c(c3ccccc3n2CC(=O)O)C1)S(=O)(=O)c1ccc(F)cc1 (stereo unspecified)	-	-	-	0	-
COc1ccccc1CNC(=O)Cn1cc2c(n1)-c1c(oc(C(=O)N3CCOCC3)c1C)CC2	0	0	-	-	-
CCC(=O)Nc1sc2c(c1C(N)=O)CCN(C(C)=O)C2	0	0	0	0	0
CCN1CCN(CCNC(=O)c2ccc3c(c2)N(Cc2cccc(Cl)c2)C(=O)c2ccccc2S3=O)CC1 (stereo unspecified)	0	0	-55.4	?	0
O=C(c1ccc(COc2ccc3c(c2)CCC3)o1)N1CCN(c2ccccc2)CC1	0	0	-73	0	0
O=c1cc(N=Nc2ccc(Cl)cc2)[nH]c(=O)[nH]1	0	0	-99	0	?
CCOC(=O)c1c(C)oc2c1c1c(c3ccccc32)OCN(Cc2ccccn2)C1	0	?	-75.3	0	0
CCC1CN(CCNC(=O)c2ccc3c(c2)OCCO3)Cc2cc(OC)ccc2O1 (stereo unspecified)	-	-	-	-	0
O=C(COc1ccc(S(=O)(=O)N2CCOCC2)cc1Cl)NC1CCCCC1	0	?	0	0	0
O=C(CSc1ccccc1)N/N=C/c1ccccc1O	0	0	0	?	?
O=Nc1c(O)n(Cc2cccc(Cl)c2)c2ccccc12	0	0	-67.6	0	?
COc1ccc(-n2nnnc2SCC(=O)N2CCOCC2)cc1	0.56µM	0	0	0	0
CCN1CCN(c2ccc(S(=O)(=O)N3CCCCC3)cc2NC(=O)/C=C/c2cc(OC)ccc2OC)CC1	0	0	-98	0	0
CSc1nsc(N/N=C/c2ccc3c(c2)OCO3)c1C#N	0	0	0	0	0
CC1=Nc2cc(C(=O)NCCCN3CCOCC3)ccc2Sc2c(C)ccc(C)c21	0	?	-73	0	0
O=C(CCSCc1cccc(Cl)c1)N1CCN(c2ccc(Cl)cc2)CC1	0	?	-	-	-
O=c1[nH]c(=O)n([C@H]2O[C@H](CO)[C@@H](O)[C@@H]2O)cc1/C=C\Br	-	-	-	0	0
O=C(CCCCC(=O)Sc1ccccc1)Sc1ccccc1	0	0	-96	0	0
CCCc1cc(N2CCCC2)n2nc(C)c(-c3ccccc3)c2n1	0	0	0	0	0
CCc1ccc(C(=O)c2cn(Cc3ccc(F)cc3)c3cc(OC)c(OC)cc3c2=O)cc1	0	?	-	?	14.1µM
COC(=O)C1=C(C)N(Cc2ccccc2)C(=NCCc2c[nH]c3ccccc23)N[C@H]1c1cccc(F)c1	0	?	-50	?	22µM
SMILES	HepG2 tox	TGFb inhibitor	IL-1B inflam inh	ATXN2 expr inh	S2 tox
COc1ccc2c(c1)OC(C)CN(CCNC(=O)C1CCOC1)C2 (stereo unspecified)	-	-	-	-	0
CCn1ncc(C2=NOC(C(=O)Nc3cnn(C45CC6CC(CC(C6)C4)C5)c3)C2)c1C (stereo unspecified)	0	0	0	28.2µM	?
CCCCOc1c(Br)cc(CNCCCN2CCOCC2)cc1OC	0	0	-66	0	?
CNC(=O)c1ccc(Nc2nnc(-c3ccc(O)cc3)c3ccccc23)cc1	0	0	0	0	0
Cc1ccc(-c2cc(C(=O)NC3=NCCS3)c3ccccc3n2)cc1C	0	0	0	0	0
O=C(CN1CCc2ccccc2C1)Nc1ccc(F)cc1	0	0	0	0	0

From PubChem
